PubChem BioAssay AID602432 (Southern Research Specialized Biocontainment Screening …, 2012)
Results with a measured potency or affinity are listed apart. Records with an inconclusive call do not appear. Calls of active or inactive are those of the source. No rule for the calls is given here.

Experiment: HepG2 cell cytotoxicity, cytotoxicity control, set 6 (AID 602432)

SMILES | outcome
CC(C)CCNC(=O)CSc1nc2c(c(=O)[nH]1)CCCCC2 | inactive
CC(C)CCNC(=O)CSc1nc2c(c(=O)[nH]1)CCCC2 | inactive
O=C(CSc1nc2ccccc2c(=O)[nH]1)NC1CCCCC1 | inactive
O=C(CSc1nc2c(c(=O)[nH]1)CN(Cc1ccccc1)CC2)NC1CCCCC1 | inactive
O=C(CSc1nc2c(c(=O)[nH]1)CCCC2)NC1CCCCC1 | inactive
O=C(CSc1nc2c(c(=O)[nH]1)CCC2)NC1CCCCC1 | inactive
COc1ccc(NC(=O)NCc2ccc(C(=O)N3CCC(c4ccccc4)CC3)cc2)cc1 | inactive
O=C(c1ccc(CNc2c(N3CCOCC3)c(=O)c2=O)cc1)N1CCC(c2ccccc2)CC1 | inactive
COCCNC(=O)CSc1nc2ccccc2c(=O)[nH]1 | inactive
O=C(NCc1ccc(C(=O)N2CCN(c3ccccc3)CC2)cc1)NC1CCCCC1 | inactive
COC(=O)C(Cc1ccccc1)NC(=O)CSc1nc2ccccc2c(=O)[nH]1 (configuration not stated) | inactive
O=C(c1ccc(CNc2c(N3CCCC3)c(=O)c2=O)cc1)N1CCC(c2ccccc2)CC1 | inactive
CC1CCCN(c2c(NCc3ccc(C(=O)N4CC=C(c5ccccc5)CC4)cc3)c(=O)c2=O)C1 (configuration not stated) | inactive
O=C(c1ccc(CNc2c(N3CCOCC3)c(=O)c2=O)cc1)N1CCN(c2ccccc2)CC1 | inactive
O=C(c1ccc(CNc2c(N3CCCC3)c(=O)c2=O)cc1)N1CCN(c2ccccc2)CC1 | inactive
CC(C)CCNC(=O)CSc1nc2ccccc2c(=O)[nH]1 | inactive
O=C(CSc1nc2ccccc2c(=O)[nH]1)NC1CCOCC1 | inactive
